uPA surface inh = inhibitors of cell surface uPA generation; cell surface uPA generation assay, qHTS; Potency, µM (doses to about 38.3 µM), most hits filed as inhibitors; 330,000 tested, 0.31% active; AID 540303; active = well fitted inhibition curve with a large enough effect; inconclusive = small, poorly fitted or top-dose-only effect; inactive = no such curve, though single readings can be large or run the other way; tested in mouse RAW 264.7 cells; note: nearly all actives have a fitted effect of over 55% in size
RORg inh = blocks mouse ROR gamma transcriptional activity; P51450; Drosophila S2 Gal4-RORgamma UAS-luciferase reporter, 20 h; Potency, µM (highest dose often 53.6 µM), most hits filed as inhibitors; 310,000 tested, 5.4% active; AID 2551; note: nearly all actives have a fitted effect of over 60% in size
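Compounds are pin-transferred onto Drosophila Schneider cells expressing a copper-inducible Gal4–ROR gamma transactivation domain fusion. After 1 hr, copper sulfate is added to 700 uM final; luciferase is read 20 hr later.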
TRPV1 PAM = enhances activation of the human vanilloid receptor TRPV1; 320,000 tested, 0.02% active; potentiation, % at 8.33 µM; TRPV1-expressing cells, Fluo-8 calcium influx, capsaicin EC20 potentiation; Q8NER1; in the data active = potentiation above about 80%; inconclusive = between about 30% and that limit
Target sequence (Q8NER1 whole entry, looked up): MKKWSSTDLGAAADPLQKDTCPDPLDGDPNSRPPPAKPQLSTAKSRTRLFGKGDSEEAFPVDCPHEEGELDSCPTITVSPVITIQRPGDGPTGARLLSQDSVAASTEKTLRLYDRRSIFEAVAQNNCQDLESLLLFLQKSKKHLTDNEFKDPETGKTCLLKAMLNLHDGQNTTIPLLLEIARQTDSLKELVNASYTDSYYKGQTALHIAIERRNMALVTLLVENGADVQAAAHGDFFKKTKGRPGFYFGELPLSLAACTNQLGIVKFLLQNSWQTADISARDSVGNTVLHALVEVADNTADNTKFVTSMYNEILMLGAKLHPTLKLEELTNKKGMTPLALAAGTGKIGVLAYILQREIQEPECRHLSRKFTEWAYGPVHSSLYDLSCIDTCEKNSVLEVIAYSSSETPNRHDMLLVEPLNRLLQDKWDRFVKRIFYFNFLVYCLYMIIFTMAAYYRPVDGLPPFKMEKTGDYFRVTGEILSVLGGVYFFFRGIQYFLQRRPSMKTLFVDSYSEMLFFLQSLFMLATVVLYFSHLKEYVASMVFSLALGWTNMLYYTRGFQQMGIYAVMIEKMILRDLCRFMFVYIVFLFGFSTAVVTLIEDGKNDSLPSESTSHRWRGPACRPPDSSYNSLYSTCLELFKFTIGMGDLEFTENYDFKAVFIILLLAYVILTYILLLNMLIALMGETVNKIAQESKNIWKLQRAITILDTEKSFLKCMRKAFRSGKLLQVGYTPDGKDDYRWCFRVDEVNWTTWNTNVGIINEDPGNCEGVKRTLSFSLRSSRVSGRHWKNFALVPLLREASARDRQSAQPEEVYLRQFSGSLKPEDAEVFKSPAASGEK
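Cells expressing TRPV1 were dye-loaded with Fluo-8 and read kinetically: 10 s baseline, 3 min after compound (agonist portion), then 2 min after EC20 capsaicin (allosteric enhancer portion). Calcium-bound dye fluorescence at 480/520 nm.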
Gal4-VP16 FLuc = counter-screen for ROR gamma inhibitors: Gal4-VP16 reporter; Potency, µM (top dose mostly 53.6 µM), most hits filed as inhibitors; AID 2546; Drosophila S2 Gal4-VP16 UAS-luciferase, luminescence, 20 h; 310,000 tested, 3.5% active;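 note: Gal4-VP16 expression switched on by copper sulfate through the metallothionein promoter; nearly all actives have a fitted effect of over 50% in size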
TRPV1 ag = human TRPV1 agonism; Q8NER1; TRPV1-expressing cells, Fluo-8 calcium influx, agonist mode; activation, % at 8.33 µM; 320,000 tested, 0.19% active; AID 540275; in the data active = activation above about 80%; inconclusive = between about 30% and that limit
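TRPV1-expressing cells were cultured overnight at 35.5C and loaded with Fluo-8 calcium dye for 40 to 90 min at room temperature. After a 10 s baseline, compound was added and calcium influx was read kinetically for 3 min (ex 480/em 520 nm).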
Large screens that a line does not name were inactive. This is a sample that favours compounds with a hit; in the whole collection about 5.8% have one here. Unless noted, calls come from the whole dose curve; as a rule, active = well fitted curve in the direction sought with a large enough effect; inconclusive = small, poorly fitted or top-dose-only effect, or another doubt; inactive = no such curve, though single readings can be large; an effect the other way counts as inactive or inconclusive.

COc1ccc2nc(N=NC3=C(O)CC(C)(C)CC3=O)sc2c1	RORg inh 11µM, Gal4-VP16 FLuc inconclusive
COc1ccc(Cl)cc1NC(=O)c1[nH]nc(OC)c1[N+](=O)[O-]	RORg inh 3.55µM
S=C(NCCC1=CCCCC1)Nc1ccc(Cl)cc1	RORg inh 3.55µM, Gal4-VP16 FLuc inconclusive, TRPV1 ag inconclusive
COC(=O)[C@@]1(Cc2ccc(OC)cc2)[C@@H]2C(=CC(=O)[C@H]2CC(=O)C(=O)N2CCCC2)CN1C(=O)c1ccccc1	uPA surface inh 8.9µM, RORg inh inconclusive, Gal4-VP16 FLuc 4µM
CCN1CNC(=S)N(c2ccccc2C)C1	none
COc1ccc(C(CCN)Cc2ccccc2)cc1 (stereo not drawn)	none
CC(C)(C)c1ccc(/C=C/C(=O)Nc2ccncc2)cc1	RORg inh inconclusive, Gal4-VP16 FLuc inconclusive, TRPV1 ag 96.2
COc1ccc(C(C[N+](=O)[O-])c2c(C)[nH]n(-c3ccccc3)c2=O)cc1 (stereo not drawn)	RORg inh 13µM, Gal4-VP16 FLuc inconclusive
CN(C)S(=O)(=O)c1ccc(Cl)c(NC(=O)CN2C(=O)NC(C)(C3CC3)C2=O)c1 (stereo not drawn)	uPA surface inh 5.6µM
COC(=O)c1[nH]c2ccc(C)cc2c1NC(=O)CN1CCN(c2ccc(F)cc2)CC1	Gal4-VP16 FLuc 13µM, TRPV1 ag inconclusive
Cc1ccc(NC(=O)c2ccc3c(c2)OCCO3)nc1	uPA surface inh 3.16µM, TRPV1 ag inconclusive (no result: RORg inh, Gal4-VP16 FLuc)
COc1ccc(OC2C=CC(C#Cc3ccc(Br)cc3)OC2CO)c(C(C)(C)C)c1 (stereo not drawn)	none (no result: uPA surface inh, TRPV1 PAM, TRPV1 ag)
COc1cccc(/C(O)=C/c2nc3ccc(C(=O)NCCc4ccc(Cl)cc4)cc3[nH]c2=O)c1	RORg inh inconclusive, Gal4-VP16 FLuc 14.1µM
O=C(COC(=O)COc1ccccc1[N+](=O)[O-])NC1CCCCC1	none (no result: RORg inh, Gal4-VP16 FLuc)
CC12CCC(=O)N1C(C(=O)Nc1nc(-c3ccccc3Cl)cs1)CS2 (stereo not drawn)	none (no result: RORg inh, Gal4-VP16 FLuc)
C/C(=N\NC(=S)Nc1ccccc1C)C1Cc2ccccc2C(=O)O1 (stereo not drawn)	RORg inh 2.8µM, Gal4-VP16 FLuc inconclusive
Cc1cccc(-c2noc(CCCC(=O)Nc3ccc(C(N)=O)cc3)n2)c1	RORg inh 15.8µM, Gal4-VP16 FLuc 11.2µM (no result: uPA surface inh)
CCCCn1nnc(NC(=S)NC(=O)c2ccc(OCC)c([N+](=O)[O-])c2)n1	RORg inh 2.8µM, Gal4-VP16 FLuc 2.5µM
Cn1nc(C(=O)Nc2c(-c3ccccc3)nc3sccn23)c2ccccc2c1=O	RORg inh 10µM, Gal4-VP16 FLuc inconclusive
O=C(COC(=O)Cc1cccc(C(F)(F)F)c1)NCc1ccco1	uPA surface inh inconclusive (no result: RORg inh, Gal4-VP16 FLuc)
Cc1cc(N2CCCC2)nc2ccc(NC(=S)NC(C)C)cc12	TRPV1 PAM inconclusive
O=C(/C=C/c1ccccc1)NCCS(=O)(=O)N1CCN(c2ccccc2)CC1	none (no result: RORg inh, Gal4-VP16 FLuc)
COc1ccc(-c2cc3cc(OC)c(OC)cc3cn2)cc1	none (no result: RORg inh, TRPV1 PAM, Gal4-VP16 FLuc, TRPV1 ag)
COC(=O)CN1C(c2ccccc2)=Nc2ccc(Cl)cc2C1c1ccccc1 (stereo not drawn)	RORg inh 13µM
CC(=O)Nc1nonc1-c1nc2ccccc2n1CCC(C)C	RORg inh 12.6µM, TRPV1 ag inconclusive
O=C(NCc1ccncc1)Nc1ccc(Cl)cc1Cl	TRPV1 ag inconclusive
O=C(Nc1c(Br)cc2c(c1Br)Cc1ccccc1-2)C(Cl)Cl	none (no result: RORg inh, TRPV1 PAM, Gal4-VP16 FLuc, TRPV1 ag)
Nc1nnc(SCC(=O)Nc2sc3c(c2C(=O)c2ccccc2)CCCC3)s1	RORg inh 22.4µM, Gal4-VP16 FLuc inconclusive
O=C(c1ccc(N2CCCCS2(=O)=O)cc1)N1CCN(c2ccccc2F)CC1	none
CCC(C)C1NC(=S)N(C2CCCCC2)C1=O (stereo not drawn)	RORg inh 6.3µM, Gal4-VP16 FLuc 11µM (no result: uPA surface inh)
Cc1ccc(C)c(N2CCN(C(=O)Cc3c(C(=O)O)[nH]c4ccc(Cl)cc34)CC2)c1	none
CCOP(=O)(OCC)C(NC(=O)Nc1ccccc1)c1ccccc1 (stereo not drawn)	RORg inh 11.2µM
COc1ccc2c(c1)CCc1c(C(=O)Nc3ccc(OC)c(OC)c3)noc1-2	RORg inh 1.41µM, Gal4-VP16 FLuc inconclusive (no result: uPA surface inh)
O=C1C2C(c3ccccc3)CC=CC2C(c2cccc([N+](=O)[O-])c2)N1Cc1ccccc1 (stereo not drawn)	none (no result: uPA surface inh, TRPV1 PAM, TRPV1 ag)
CCc1ccc(OCC(=O)NC(NC(=S)Nc2ccccc2C)C(Cl)(Cl)Cl)cc1 (stereo not drawn)	RORg inh 6.31µM, Gal4-VP16 FLuc 5.01µM, TRPV1 ag inconclusive
O=c1c2ccccc2oc2cc(C#CC3(O)CCCCC3)ccc12	uPA surface inh 4.5µM (no result: RORg inh, TRPV1 PAM, Gal4-VP16 FLuc, TRPV1 ag)
CCCCC1NC(=S)N(C2CCCCC2)C1=O (stereo not drawn)	RORg inh 13µM, Gal4-VP16 FLuc inconclusive, TRPV1 ag inconclusive
CC1CCC(n2c(=S)[nH]c3ccccc3c2=O)CC1 (stereo not drawn)	RORg inh 0.2µM, Gal4-VP16 FLuc 1µM
N#Cc1nc(NCC2CC2)nc(Nc2ccccc2)n1	none (no result: uPA surface inh, RORg inh, TRPV1 PAM, TRPV1 ag)
COc1ccc(OC2C(O)COC2/C=C/C#Cc2ccc(F)cc2F)cc1 (stereo not drawn)	none (no result: uPA surface inh, TRPV1 PAM, TRPV1 ag)
COc1cc(NC(=O)CSc2nnc(-c3cc(C)on3)o2)cc(OC)c1	none
CCCCC(=O)Nc1nnc(C)s1	none
CCN1C(=O)[C@H]2[C@H]3[C@H](O)[C@H](O)C/C(=N/O[C@@H](C)c4cn([C@H](CO)Cc5ccccc5)nn4)[C@@H]3CC[C@@H]2C1=O	none (no result: uPA surface inh, TRPV1 PAM, TRPV1 ag)
O=C(c1cc(-c2ccc(Cl)cc2Cl)on1)N1CCCC1	RORg inh 8.9µM, Gal4-VP16 FLuc 10µM, TRPV1 ag inconclusive
CN=c1scc(-c2ccccc2F)n1/N=C/c1ccc[nH]1	RORg inh 0.022µM, Gal4-VP16 FLuc 0.63µM
CCC(=O)NC(c1ccc(OC)cc1)c1c(O)ccc2ccccc12 (stereo not drawn)	uPA surface inh 5.6µM
COc1c(N)c2c(c([N+](=O)[O-])c1OC)C(=O)OC2	none (no result: RORg inh, TRPV1 PAM, Gal4-VP16 FLuc, TRPV1 ag)
CCc1ccc(OCC(=O)NC(NC(=S)Nc2ccccc2OC)C(Cl)(Cl)Cl)cc1 (stereo not drawn)	RORg inh inconclusive, Gal4-VP16 FLuc inconclusive
CCCCc1nc2cc(C(=O)NCc3cn(C)nc3C)ccc2o1	RORg inh 1µM, Gal4-VP16 FLuc 0.0631µM
Cn1c(NN)nc2sc3c(c2c1=O)CC(C)(C)OC3	RORg inh 1.4µM, Gal4-VP16 FLuc 3.5µM
C/C=N/NC(=O)c1cc(Br)ccc1O	RORg inh 11µM, Gal4-VP16 FLuc inconclusive
Cc1ccc(/C=N/n2c(-c3cccnc3)n[nH]c2=S)o1	none
O=C(/C=C/c1ccccc1Cl)Nc1ccc2c(c1)C(=O)NC2=O	uPA surface inh inconclusive
O=C1C(Cl)=C(NC(=O)c2ccccc2)C(=O)C(Cl)=C1NC(=O)c1ccccc1	RORg inh 7.1µM, Gal4-VP16 FLuc inconclusive
O=C1c2ccccc2C(=O)C1c1ccncc1	RORg inh inconclusive, Gal4-VP16 FLuc 11µM
FC(F)(F)c1cccc(Cc2noc(CN3CCCCC3c3ccccn3)n2)c1 (stereo not drawn)	RORg inh 22.4µM
COc1cccc(/C=N/NC(=O)CNC(=O)COc2cccc(C)c2)c1O	uPA surface inh inconclusive, RORg inh 0.28µM, Gal4-VP16 FLuc 2.2µM
COc1cc2ccccc2cc1C(=O)NC1CCC(C)CC1 (stereo not drawn)	none (no result: RORg inh, TRPV1 PAM, Gal4-VP16 FLuc, TRPV1 ag)

Bioassay records as filed in PubChem.
